Experimental data from PubChem BioAssay AID588795 (National Center for Advancing Translational Sciences (NCATS), 2011).
Hit rate of the full screen: of about 390,000 compounds, about 1,400 (0.36%) were called active. Another 2% or so got no clear call; they are omitted. Shown is part of a subset that was picked to be rich in actives. Unmarked numbers belong to inactive results. Calls follow the shape of the dose curve; as a rule, active = well fitted inhibition curve with a large enough effect; inconclusive = small, poorly fitted or top-dose-only effect; inactive = no such curve, though single readings can be large or run the other way.

These compounds were tested against Flap endonuclease 1 (Homo sapiens) (UniProt P39748) (assay: qHTS Assay for the Inhibitors of Human Flap endonuclease 1 (FEN1).). Details: Recombinant FEN1 flap cleavage, fluorescence, 15 min; series mostly up to 114 µM; activity change, negative = inhibition: at the top concentration.
Description: The major human flap endonuclease FEN1 is an efficient structure-specific enzyme that recognizes and cleaves a 5'-unannealed DNA flap. It belongs to the RAD2 family nucleases, which are involved in DNA metabolism and are highly conserved in prokaryotes and eukaryotes. FEN1 is a key enzyme in DNA replication, repair and maintenance of genomic stability. 5'-flap removal by FEN1 is critical for Okazaki fragment processing during lagging strand DNA synthesis, long-patch base excision repair (LP BER), and regulating or facilitating recombination events. […] Deletion of the yeast FEN1 gene, i.e. rad27, results in an increased frequency of short DNA (3-32 bp) repeats, micro- and mini-satellite formation, trinucleotide repeat expansion, spontaneous recombination events, and a severe growth defect in association with cell cycle arrest in late S/G2 phase. […] Cells from fen1-/- blastocysts show increased apoptotic cell death after ionizing radiation treatment, and chicken cells lacking the fen1 gene are hypersensitive to DNA alkylating agents, e.g. methylmethane sulfonate (MMS) and N-methyl-N'-nitro-N-nitrosoguanidine (MNNG), as well as hydrogen peroxide.
NIH Chemical Genomics Center [NCGC]
NIH Molecular Libraries Probe Centers Network [MLPCN]
Assay Submitter (PI): David Wilson, National Institute of Aging
Three uL of reagents (buffer in column 3 and 4 as negative control and 10 nM FEN1 in columns 1, 2, and 5-48) were dispensed into 1,536-well black solid-bottomed plate. Compounds (23 nL) were transferred via Kalypsys pin tool equipped with 1536-pin array (10 nL slotted pins, V&P Scientific, San Diego, CA). The plates were then incubated for 15 min at room temperature, and 1 uL substrate (50 nM final concentration) were added to start the reaction read twice at 0 min read and 15 min on ViewLux reader. Throughout the screen, reagent bottle and all liquid lines were chilled and made light-tight to minimize reagent degradation. All screening operations were performed on a fully integrated robotic system (Kalypsys, San Diego, CA) containing one RX-130 and two RX-90 anthropomorphic robotic arms (Staubli, Duncan, SC). Library plates were screened starting from the lowest and proceeding to the highest concentration, and a "double-dipping" step of the highest concentration was required to access higher concentrations of compounds. Vehicle-only plates, with DMSO being pin-transferred to the entire column 5-48 compound area, were inserted uniformly at the beginning and the end of each library in order to monitor for and record any shifts in the background, which can be affected by reagent dispensers or loss in enzyme activity overtime. Screening data was corrected, normalized, and concentration-effect relationships were derived by using publicly-available curve fitting algorithms developed in-house (http://ncgc.nih.gov/pub/openhts). A four parameter Hill equation was fitted to the concentration-response data by minimizing the residual error between the modeled and observed responses.
% is scaled to controls: 0 for no effect and ±100 for the full control effect; potency is read from the fitted curve at half-maximal effect.
Also: nearly all actives have a fitted effect of over 65% in size.

Sequence of Flap endonuclease 1 (Homo sapiens) (P39748 whole entry, looked up, the tested form may be a part): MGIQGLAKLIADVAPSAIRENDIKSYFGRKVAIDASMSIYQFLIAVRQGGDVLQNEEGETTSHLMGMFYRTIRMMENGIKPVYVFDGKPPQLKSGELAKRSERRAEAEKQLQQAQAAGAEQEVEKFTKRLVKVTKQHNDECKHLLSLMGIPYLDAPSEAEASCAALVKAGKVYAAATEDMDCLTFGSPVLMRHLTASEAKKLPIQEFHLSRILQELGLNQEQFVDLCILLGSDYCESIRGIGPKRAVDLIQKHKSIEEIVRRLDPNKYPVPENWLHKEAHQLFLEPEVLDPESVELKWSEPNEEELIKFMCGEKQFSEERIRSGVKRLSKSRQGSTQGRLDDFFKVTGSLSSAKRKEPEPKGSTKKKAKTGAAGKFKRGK

| Structure (SMILES) | Potency | activity change, negative = inhibition [%] |
| --- | --- | --- |
| CCC(C)N(c1ccc(/C=C/c2ccnc3ccccc23)cc1)C(C)CC (stereo not given) | – | -22.3 |
| CO[C@H]1O[C@@H]2O[C@@]3(C)CC[C@@H]4[C@@H](C)CC[C@@H]([C@H]1C)[C@@]24OO3 | – | 12.3 |
| Cc1csc(NCC(=O)c2c[nH]c3ccccc23)n1 | – | -13.2 |
| c1ccc(Cn2nnc3c(N4CCCCC4)ncnc32)cc1 | – | 14.5 |
| C=COC(=O)N1CCN(/[N+]([O-])=N/Oc2ccc([N+](=O)[O-])cc2[N+](=O)[O-])CC1 | – | -25.1 |
| CCCCOc1ccc(C(=O)NO)cc1 | – | 0.524 |
| C=CCNC(=O)c1ccc2nc(-c3ccco3)c(-c3ccco3)nc2c1 | – | -23.2 |
| COc1ccc2[nH]c3c(C)c4cc[n+](C)cc4c(C)c3c2c1 | 2.24 µM (active) | – |
| O=[N+]([O-])c1ccc(S(=O)(=O)N2CCN(c3nc(-c4ccccc4)nc4ccccc34)CC2)cc1 | – | -12.2 |
| CN(N=O)c1ccc(C=C2c3ccccc3-c3ccccc32)cc1 | – | -19.3 |
| CN(C(=O)COC(=O)c1cc(-c2ccco2)nc2ccccc12)C1CCS(=O)(=O)C1 (stereo not given) | 50.1 µM (active) | – |
| C[C@]12CC[C@H](O)CC1=CCC1C2CC[C@@]2(C)C1CC[C@@H]2NC(=O)CCC(=O)O (stereo not given in full) | – | 2.34 |
| CCOc1n[nH]c(-c2ccccc2)n1 | – | -2.51 |
| N#Cc1ccc[n+](CC(=O)c2ccc(O)c(O)c2)c1 | 2 µM (active) | – |
| Cc1csc[n+]1CCC1CCCCC1 | – | 3.23 |
| O=S(=O)(Nc1cccc2cccnc12)c1cccc2cccnc12 | – | 2.67 |
| COc1ccc(NC(=O)CN2C(=O)C(c3ccccc3)=NC23CCCCCC3)cc1OC | – | -12.5 |
| COc1cccc(/C=N/Nc2ccc(S(=O)(=O)Nc3ccccc3C(=O)O)cc2[N+](=O)[O-])c1O | 79.4 µM (active) | – |
| Brc1nc2ncnc(NCc3ccco3)c2[nH]1 | – | -16.5 |
| CCOC(=O)C1CCN(C(c2ccc(F)cc2)c2sc3nc(-c4ccco4)nn3c2O)CC1 (stereo not given) | – | 19.6 |
| O=C(Nc1ccccc1C(F)(F)F)c1nc(S(=O)(=O)Cc2ccccc2F)ncc1Cl | – | -25 |
| CN1CCN(c2oc(-c3ccc(COc4ccc(Cl)cc4)o3)nc2C#N)CC1 | – | -18.9 |

| Structure (SMILES) | Potency | activity change, negative = inhibition [%] |
| --- | --- | --- |
| CN(C)c1ccc(/C=c2\[nH]c(=O)/c(=C/c3ccc(N(C)C)cc3)[nH]c2=O)cc1 | – | -0.26 |
| CC1(C)CC(=O)c2cc(C(=O)NCc3ccccc3)c(=O)[nH]c2C1 | – | 11.9 |
| CC(C)(C)c1ccc(C(=O)C[n+]2cccc3cc(Cl)ccc32)cc1 | – | -3.13 |
| C=CCn1c(=S)[nH]c2scc(-c3ccco3)c2c1=O | 39.8 µM (active) | – |
| CN(C)CCNC(=O)c1ccc(Cl)c2cc3ccccc3nc12 | 11.2 µM (active) | – |
| N#CCC(=O)N/N=C/c1cn(Cc2ccc3ccccc3c2)c2ccccc12 | – | 3.82 |
| COc1cc2nc(N3CCCN(C)CC3)nc(NC(C)C)c2cc1OC | – | -7.37 |
| COc1cccc2c1C(=O)c1c(O)c3c(c(O)c1C2=O)CC(O)(C(C)=NNC(=O)c1ccc(Cl)c(Cl)c1)CC3OC1CC(N)C(O)C(C)O1 (stereo not given) | 44.7 µM (active) | – |
| COc1cc(C(=O)Nc2ccc(-n3c(C)nc4ccccc4c3=O)cc2)cc(OC)c1OC | – | -0.707 |
| CCOc1nc(NCCN2CCOCC2)nc(Nc2ccc(C)cc2)n1 | – | -1.38 |
| CC(=O)OC1CCC2(C)C(=CCC3C4CC(=O)N(O)C(=O)C4(C)CCC32)C1 (stereo not given) | 3.16 µM (active) | – |
| c1ccc2cc3c(NCCN4CCOCC4)ccnc3cc2c1 | 17.8 µM (active) | – |
| C[C@@H]1CC[C@@]2(OC1)O[C@H]1C[C@H]3[C@@H]4CC=C5C[C@@H](O)[C@H](O)C[C@]5(C)C4CC[C@]3(C)[C@H]1[C@@H]2C (stereo not given in full) | – | 13.5 |
| C/C=C/NNC(=O)Cc1ccc(OC)cc1 | – | -0.0345 |
| CCc1cnc2c(c1SCC(=O)c1ccccc1)c(=O)n(C)c(=O)n2C | – | 7.78 |
| CC(C)(C)n1ncc2c(=O)n(Cc3c(Cl)cccc3Br)cnc21 | – | -20 |
| CC(C)(C)OC(=O)N(Cc1ccco1)S(=O)(=O)c1ccccc1Br | – | -3.86 |
| Cc1ccc(NC2=C(c3ccc(C(F)(F)F)cc3)C(=O)c3ccccc32)cc1F | – | 11 |
| Cc1ccc(NC(=O)CN2C(=O)C(c3ccc(F)cc3)=NC23CCCCCC3)c(C)c1 | 89.1 µM (active) | – |
| CC1(C)Cc2ccccc2-c2c[nH]c(=O)n21 | – | 1.92 |
| CCc1ccc(NC(=O)CN2C(=O)C(c3ccccc3)=NC23CCCCCC3)cc1 | – | -26.4 |
| Cc1cccc(-c2nnc(SC(C)C(=O)Nc3ccccc3)n2C)c1 (stereo not given) | – | -6.04 |

| Structure (SMILES) | Potency | activity change, negative = inhibition [%] |
| --- | --- | --- |
| CN(C)c1ccc(/C=C/c2c3ccccc3nc3ccccc23)cc1 | – | -17 |
| O=[N+]([O-])c1c(NCCO)cc(Sc2nc3ccccc3s2)c2nonc12 | 44.7 µM (active) | – |
| c1ccc(CSc2nnc(-c3ccco3)c(-c3ccco3)n2)cc1 | 56.2 µM (active) | – |
| Cc1c(CCO)sc[n+]1CC(=O)c1ccc2ccccc2c1 | – | -4.18 |
| COC(=O)CCCC1=CC2=CC(=O)C(C)(OC(=O)c3cccs3)C(=O)C2=CN1c1cccc(C#N)c1 (stereo not given) | – | -1.74 |
| CN(C)c1ccc(/C=C2\C=Cc3ccccc32)cc1Br | – | -23.9 |
| C[N+]1(CC(=O)c2cccs2)CCOCC1 | – | -17.5 |
| CCOC(=O)N1CCN(C(=O)CNC(=O)Cc2ccc(Cl)cc2)CC1 | – | -3.43 |
| CCc1ccc(NC(=O)c2sc3nc4c(cc3c2N)CN(CC)CC4)cc1 | – | -7.99 |
| Cc1cccc(OP(=O)(Nc2c(C)n(C)n(-c3ccccc3)c2=O)Oc2cccc(C)c2)c1 | – | 4.61 |
| CC(=O)Nc1ccc2nc(SCCOc3cc(C)cc(C)c3)sc2c1 | – | 11.5 |
| C(=Nc1ccc(/C=C/c2ccnc3ccccc23)cc1)c1cc2c3c(c1)CCCN3CCC2 | – | -9.3 |
| CCN1/C(=C/c2ccc3ccc(C)cc3[n+]2CC)Sc2ccccc21 | 50.1 µM (active) | – |
| CO/N=C/c1ccc(N2CCN(C(=O)c3cccc(Cl)c3)CC2)c([N+](=O)[O-])c1 | – | -3.16 |
| CN(C)Cc1cn(-c2ccccc2)nc1-c1ccccc1 | – | -15.4 |
| CCCCC(CCCC)c1ccc(C=Nc2ccc(/C=C/c3ccnc4ccccc34)cc2)cc1 | – | -8.04 |
| O=C1C(Cl)=C(Oc2ccccc2)C(=O)c2ccccc21 | 56.2 µM (active) | – |
| Oc1ccc(Br)cc1C1C=C(c2ccc3c(c2)OCO3)NC(c2ccc(Cl)cc2)N1 (stereo not given) | – | -18 |
| Nc1ccccc1SC(C[N+](=O)[O-])c1ccccc1 (stereo not given) | 15.8 µM (active) | – |
| COc1cccc(OC)c1C(=O)Nc1ccc2c(c1)n(C)c(=O)n2C | – | 3.61 |
| CC(C)(C(=O)NO)c1ccccc1 | – | -6.25 |
